Bioassay records deposited in PubChem by Sanford-Burnham Center for Chemical Genomics.
TROY NFkB inh: TROY signaling inhibition | hit rate 0.98% among 360,000 | inhibition, % at 10 µM | Q293 LMP1-TROYcd NF-kB luciferase reporter, 4 h;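 active = compounds whose plate-normalised and pattern-corrected inhibition of the luciferase reporter signal at the single screening dose is 50% or more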
TWEAK-Fn14 inh: inhibitors of TWEAK-Fn14 interaction signaling | hit rate 2% among 360,000 | TWEAK-stimulated Fn14 reporter cells, luciferase luminescence, 8 h | inhibition, % at 10 µM; in the data active = inhibition above about 50%
CF NFkB block: inhibitors of cystic fibrosis induced NF-kB; inhibition, % at 5 µM; AID 588850; hit rate 0.86% among 360,000; KKLEB NF-kB-GFP reporter, PAF-induced, GFP fluorescence overnight;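 active = at least 50% inhibition at 5 µM, scaled per plate between neutral and stimulator controls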;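 also: PAF is a Pseudomonas aeruginosa culture filtrate used as stimulus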
KKLEB tox: reduces viability of KKLEB cystic fibrosis airway cells | activity change (cytotoxicity), % at 5 µM | KKLEB CF airway cells viability, ATPlite luminescence, overnight; stronger effect = lower value; cells stimulated with P. aeruginosa culture filtrate | hit rate 0.36% among 360,000;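 active = corrected activity change at or below -50% at 5 µM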
Peg3 prom inh: inhibitors of Peg3 promoter. inhibition, % at 20 µM. HeLa PEG-Prom luciferase reporter, luminescence, overnight. AID 588405. hit rate 1.7% among 360,000;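 active = inhibition of at least 50% at 20 µM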
HIF-2a inh: inhibitors of HIF-2a. 786-0 RCC cells HIF-2a reporter, luciferase luminescence, overnight. inhibition, % at 18.8 µM. hit rate 0.72% among 360,000;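 active = inhibition of the luminescence signal of 40% or more relative to plate controls, in a single-dose primary screen at 18.75 µM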
Large screens that a line does not name were inactive. The list is not random: actives were taken first. Their share in the collection is about 4%.

COc1ccc(NC(=O)C2=Cc3ccccc3OC2)cc1	TWEAK-Fn14 inh 52
O=C1c2ccccc2NC(c2ccc3c(c2)OCCO3)N1c1ccc2c(c1)OCCO2 (centres undefined)	TROY NFkB inh 59.3, TWEAK-Fn14 inh 59.2
Cc1ccc(-c2nc(-c3ccncc3)no2)c(Cl)c1	TWEAK-Fn14 inh 68.7
O=[N+]([O-])c1ccc(N/N=C\c2cccn2-c2ccccc2)nc1	TWEAK-Fn14 inh 52
Cc1ccc2c(c1)Cc1nc3ccccc3nc1-2	TWEAK-Fn14 inh 70.3
CCOC(=O)CSc1nc(C)cc(C)c1C#N	none
O=S1(=O)N[C@@H](c2ccccc2)COc2cc(Br)ccc21	none
Cc1sc2ncnc(N3CCC(C(=O)Nc4ccc(OC(F)F)c(Cl)c4)CC3)c2c1C	TROY NFkB inh 51.1
CC1=C(C(=O)N2CCOCC2)CC(CC(=O)NCCCCc2ccccc2)C(=O)N1CCC1=CCCCC1 (centres undefined)	none
Cc1ccc(SCc2cc(=O)[nH]c(/N=C(\N)Nc3ccccc3Sc3ccccc3)n2)cc1	TWEAK-Fn14 inh 65
CCOc1ccc(C(=O)SC2=NCCS2)cc1	TWEAK-Fn14 inh 63.1
Cc1ccc(NC(=S)NC(NC(=O)c2ccccc2)C(Cl)(Cl)Cl)c(C)c1 (centres undefined)	none
O=C(Nc1cccn(Cc2c(Cl)cccc2Cl)c1=O)c1ccc(Cl)cc1Cl	TWEAK-Fn14 inh 64.0
O=C(c1cc(-c2ccc3c(c2)OCO3)on1)N1CCN(c2ccc(F)cc2)CC1	none
CCOc1cc(/C=N\NC(N)=O)cc(Br)c1OC(C)C	Peg3 prom inh 56.0
COc1cccc(Nc2nc(C(C)N)cs2)n1 (centres undefined)	none
CC1(C)CC(=O)C=C(c2cccc(Cl)c2O)C1	none
O=S(=O)(Nc1ccc2c(c1)OCCO2)c1cccc2nsnc12	TROY NFkB inh 84.5, TWEAK-Fn14 inh 95.3
Cc1cc(C(=O)CCC(=O)N(C)CC2COc3ccccc3O2)c(C)s1 (centres undefined)	none
N#CC1=C(N)C(C#N)(C#N)C(c2cccnc2)C2CC(c3ccccc3)CC=C12 (centres undefined)	TWEAK-Fn14 inh 61.3, CF NFkB block 69.1
CC(=O)c1c(C)[nH]c(C)c1C(C)=O	TWEAK-Fn14 inh 62.1
COC(=O)/C=c1\[nH]c2nnc(C)n2c1=O	TROY NFkB inh 50.1
COc1ccc(CCNC(=O)c2cc(-c3ccccc3)c(N3CCOCC3)s2)c(OC)c1OC	none
Cc1ccsc1C(=O)N1CCC1(C)C(=O)NS(=O)(=O)c1ccccc1 (centres undefined)	none
CC(C)(c1ccccc1)c1ccc(OCCCN2CCNCC2)cc1	Peg3 prom inh 79
COc1ccc(Cl)cc1C1=NOC2(CCC2)C(=O)N1Cc1ccc(NC(C)=O)cc1	none
CCc1cccc(C)c1NC(=O)Nc1c(Br)cnn1C	none
c1ccc2c(c1)oc1c(Nc3ccc(CN4CCOCC4)cc3)ncnc12	TROY NFkB inh 51.9, TWEAK-Fn14 inh 75.4, Peg3 prom inh 78.8
COc1cccc(C(=O)Oc2c(Br)cc(Br)cc2/C=N/NC(=O)c2cc(C)[nH]n2)c1	TWEAK-Fn14 inh 51.7
O=C(c1ccc2c(=O)n(CCc3ccccc3)c(=O)[nH]c2c1)N1CCN(c2ccc(F)cc2)CC1	TROY NFkB inh 58, TWEAK-Fn14 inh 74
CC(C)(C)c1ccc(OCCCCCCN2CCNCC2)cc1	Peg3 prom inh 64
COc1ccc([C@@H]2CC=C(C(=O)O)[C@H](c3ccccc3F)N2S(=O)(=O)c2ccccc2C)cc1	none
Cc1cc(Br)ccc1NC(=O)CN(C)C(=O)C1CCN(c2ncnc3sc(C)c(C)c23)CC1	TWEAK-Fn14 inh 58.9
CCCSc1cc(NCCOC(=O)CCC)c([N+](=O)[O-])c2nonc12	Peg3 prom inh 56.1
